Assay outcomes from PubChem.
In the library only some 1.2% were active in any assay of this set; here they are far more common.
FadD28 binding – inhibitors of FadD28 bisubstrate probe binding, primary screen, biochemical, fluorescence polarization, single point | 360,000 compounds, 0.22% hits | AID 588549, 2011 | inhibition, % at 12.5 µM | Mycobacterium tuberculosis FadD28 fatty-acid-AMP ligase; in the data active means inhibition above about 8.5%, passing the limit was not always enough; inconclusive means no clear call, values can overlap the other calls
TcdB GH inh – TcdB glycohydrolase inhibitors, primary screen, biochemical, single point, plate reader | Toxin B (Clostridioides difficile), P18177 | TcdB glycohydrolase enzymatic assay | inhibition, % at 9.99 µM | 350,000 compounds, 0.24% hits | AID 652162, 2013; in the data active means inhibition above about 10%
PrP 5UTR inh – inhibition of PrP 5' UTR reporter expression; cell-based PrP 5' UTR mRNA reporter, plate reader; inhibition, % (concentration not given with the values); 340,000 compounds, 0.35% hits; in the data active means inhibition above about 52%; further: 0 = median of the neutral control wells
Y pestis TopoI – Yersinia pestis topoisomerase I inhibitors, primary screen, biochemical, cleavage product accumulation, plate reader, single point; DNA topoisomerase I (Yersinia pestis CO92); activity, % at 10 µM; Y. pestis Topo-I cleavage product accumulation; AID 504884, 2011; 360,000 compounds, 0.064% hits; in the data active means activity above about 50%, passing the limit was not always enough; inconclusive means no clear call, values can overlap the other calls
PfHsp40 yeast – rescue of yeast from PfHsp40 toxicity, primary screen, S. cerevisiae, ATP luminescence; growth rescue, % at 12.5 µM; AID 504582, 2011; 340,000 compounds, 0.68% hits; S. cerevisiae expressing PfHsp40, growth rescue; in the data active means growth rescue above about 28%, passing the limit was not always enough; inconclusive means no clear call, values can overlap the other calls;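 further: yeast W303a lacking pdr1 and pdr3 grown in galactose medium; growth measured after three days at 30 °C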
BioA inh – M. tuberculosis BioA enzyme inhibitors, primary screen, biochemical, plate reader, single point, HTS; 7,8-diaminopelargonic acid synthase BioA (Mycobacterium tuberculosis); purified M. tuberculosis BioA enzyme; inhibition, % at 9.99 µM; 360,000 compounds, 0.096% hits; AID 602481, 2012; in the data active means inhibition above about 40%; inconclusive means no clear call, values can overlap the other calls
* hit, by the source's call; ? = inconclusive; / = not tested or not shown.

SMILES	FadD28 binding	TcdB GH inh	PrP 5UTR inh	Y pestis TopoI	PfHsp40 yeast	BioA inh
COc1ccc(N(C(=O)c2ccncc2)S(=O)(=O)c2ccccc2)cc1	-2.4	0.0	-13.1	5.7	340.0*	-0.8
Cc1nc2ccc(NC(=O)c3cccs3)cc2c(=O)n1Cc1ccc(Cl)cc1	-4.1	/	-22.4	3.9	30.7*	0.2
COc1cc(/C=C2\SC(=S)N(NS(=O)(=O)c3ccc(C)cc3)C2=O)cc(OC)c1OC	0.8	1.2	-16.4	8.3	?	0.7
NC(N)=N/N=C/c1ccc(N(c2ccccc2)c2ccccc2)cc1	1.0	2.3	-14.9	-42.7	105.5*	-1.8
CCc1ccc(S(=O)(=O)Nc2ccc(O)c3c(=O)cc(-c4ccccc4Cl)oc23)cc1	-4.4	1.0	-5.0	7.4	3.7	-1.9
CC(/C=C1\SC(=S)N(NS(=O)(=O)c2ccccc2)C1=O)=C\c1ccccc1	?	0.1	3.3	-0.1	0.5	2.4
Cc1ccc(S(=O)(=O)N(C)C[C@@H]2Oc3ccc(NC(=O)Nc4ccc(F)cc4)cc3CC(=O)N([C@@H](C)CO)C[C@H]2C)cc1	/	1.3	/	/	/	0.4
Cc1cc2c(cc1S(=O)(=O)N(C)c1ccccc1)NC(=O)CO2	-2.6	20.8*	-11.1	11.1	1.1	5.9
CC(=O)N1C[C@@H]2[C@H](c3ccccc31)[C@H](CO)N2C(=O)CC1CC1	/	-0.1	/	/	/	-6.6
COCCCNc1oc(-c2ccccc2OC)nc1C#N	-0.6	/	-10.7	-6.4	1.1	-0.2
Cc1cccc(N2C(=O)C(Oc3ccc(Cl)cc3Cl)C2C=O)c1C (stereo not given)	-0.4	0.4	-17.4	-1.1	280.5*	/
CC(=O)C[C@H]1c2ccccc2S(=O)(=O)N1C1CCCCC1	-0.3	14.4*	-5.0	1.5	-1.2	-1.0
Cc1ccn2c(=S)[nH]nc2c1	-1.7	-2.4	/	7.1	/	-2.6
CCCNC(=O)C1CC(=O)N(c2ccc(OCC)cc2)C1 (stereo not given)	-0.4	11.1*	-6.0	10.7	1.2	-1.2
C[C@H]1CN([C@@H](C)CO)C(=O)c2cccc(NS(=O)(=O)c3cn(C)cn3)c2O[C@@H]1CN(C)S(=O)(=O)c1ccc(Cl)cc1	/	0.2	/	/	/	9.0
CCC(Oc1ccc(Br)cc1Cl)C(=O)Nc1nnc(C2CC2)s1 (stereo not given)	-4.9	2.0	-4.8	23.7	60.1*	1.3
O=C(O)C1CCCCC1C(=O)Nc1ccc(S(=O)(=O)N2CCCC2)cc1 (stereo not given)	-0.4	-2.7	-9.2	3.5	116.0*	-1.0
Cc1ccc(S(=O)(=O)N(C)C[C@@H]2Oc3ccc(NC(=O)NC4CCCCC4)cc3CC(=O)N([C@H](C)CO)C[C@@H]2C)cc1	/	-0.8	/	/	/	-0.9
CC(=O)NCCNC(=O)C1Cc2c(-c3ccccc3Oc3ccccc3)ccnc2O1 (stereo not given)	-0.9	3.9	/	21.6	/	6.6
C[C@]12C=CC(=O)C=C1CC[C@@H]1[C@@H]2CC[C@]2(C)C(=O)CC[C@@H]12	-0.8	0.7	-20.4	3.6	48.1*	7.0
C[C@H]1CC[C@@H]2[C@@H](C)[C@H]3[C@H](C[C@H]4[C@@H]5CC=C6C[C@@H](O[C@@H]7O[C@H](CO)[C@H](O)[C@H](O[C@@H]8O[C@H](CO)[C@@H](O)[C@H](O)[C@H]8O)[C@H]7O[C@@H]7O[C@@H](C)[C@H](O)[C@@H](O)[C@H]7O)CC[C@]6(C)[C@H]5CC[C@]34C)N2C1	-3.7	-1.4	-51.0	5.7	-1.3	-1.5
N#CC(C#N)=NNc1ccc(S(=O)(=O)N2CCCCC2)cc1	-0.1	-1.6	-11.2	-5.2	-0.4	-0.4
Cc1ccc(-c2csc(NC(CO)c3nc4ccccc4n3CCOCCO)n2)cc1 (stereo not given)	-1.5	1.7	-15.0	0.3	33.6*	-1.1
Cc1ccc(C(=O)Nc2cccnc2Oc2ccc(Cl)cc2)cc1	0.0	5.8	-12.1	6.9	5.1	-0.2
N#CC(C#N)=NNc1ccc(S(N)(=O)=O)cc1	25.0*	0.7	-9.3	-16.6	-0.1	0.4
SMILES	FadD28 binding	TcdB GH inh	PrP 5UTR inh	Y pestis TopoI	PfHsp40 yeast	BioA inh
COc1ccc(C2=NS(=O)(=O)N(C)C(C(=O)NCc3ccc4c(c3)OCO4)=C2)cc1	-5.6	100.5*	-3.8	6.4	0.1	-0.1
C=CCOc1ccc(/C=C2\SC(=S)N(NS(=O)(=O)c3ccccc3)C2=O)cc1	12.0*	2.2	-10.4	24.9	11.3	/
Cc1noc(C)c1NC(=O)Nc1ccc2c(c1)C(=O)N([C@H](C)CO)C[C@@H](C)[C@@H](CN(C)Cc1ccccc1)OCCCC[C@H](C)O2	/	0.5	/	/	/	0.1
O=C(C(Sc1ccccc1)c1ccc(Br)cc1)N1CCOCC1 (stereo not given)	-2.2	-2.9	-10.2	14.2	0.5	0.3
c1ccc(COc2ccc(OCCOCCn3cncn3)cc2)cc1	-0.5	0.0	-53.4	10.4	-0.4	0.7
CN(C)/N=C/c1ccc([N+](=O)[O-])cc1[N+](=O)[O-]	-1.8	0.8	-5.8	-5.0	30.8*	/
COc1ccc(C(=O)COC(=O)c2ccc(OC)c(OC)c2)cc1OC	-2.1	41.9*	2.6	6.0	-0.1	-0.2
COc1ccc2c3c([nH]c2c1)[C@H](CO)N(C(=O)Nc1ccc(F)cc1)CC31CN(Cc2nccs2)C1	/	0.1	/	/	/	/
COc1ccc(NC(=O)Nc2nc3c(s2)CCCC3)cc1	5.7	0.5	-103.3	-13.4	56.1*	0.8
S=C(NCCSCc1c(Cl)cccc1Cl)Nc1ccccc1	-2.2	/	-31.6	1.0	285.0*	1.2
O=C(c1ccc(Cl)c(Cl)c1)N1CCC(=O)N(C(COCc2ccc(Cl)cc2)Cc2ccccc2)CC1 (stereo not given)	-1.5	5.1	-0.7	40.6	29.9*	-1.1
C[C@@H]1CN([C@@H](C)CO)C(=O)c2cc(-c3ccncc3)cnc2O[C@H]1CN(C)S(=O)(=O)c1ccc(F)cc1	/	-1.2	/	/	/	3.2
S=c1[nH]nc2ccccn12	0.4	26.5*	-21.0	7.2	0.3	-0.9
CN(C)c1ccc(/C=C/c2nc3ccccc3c(=O)[nH]2)cc1	-1.4	-2.0	60.5*	1.9	-0.3	/
CCCCN(C)S(=O)(=O)c1cc(Br)cc2c1N(C(=O)C1CC1)CC2	-6.8	/	-8.8	-7.4	132.2*	-0.3
C[C@H](CO)N1C[C@H](C)[C@@H](CN(C)C(=O)Nc2cccc3ccccc23)Oc2c(NS(=O)(=O)c3cccs3)cccc2C1=O	/	-1.0	/	/	/	0.2
Cc1ccc(NC(=O)CSCC(=O)N2CCN(c3cccc(C(F)(F)F)c3)CC2)cc1	-4.4	0.8	-4.1	17.5	41.3*	-1.0
C[C@@H]1CN([C@@H](C)CO)C(=O)c2cc(/C=C/c3ccccc3)cnc2O[C@H]1CN(C)C(=O)c1cnccn1	/	-0.4	/	/	/	5.9
Cc1cc(C=C2C(=O)c3ccccc3C2=O)c(C)n1-c1ccc(C(=O)O)cc1	-1.4	26.7*	-29.2	8.5	-1.1	/
CNC[C@H]1OCCCC[C@H](C)Oc2ccc(NC(=O)Nc3ccc4c(c3)OCO4)cc2C(=O)N([C@@H](C)CO)C[C@@H]1C	/	0.1	/	/	/	0.2
